Assay results: PubChem BioAssay AID1671463 (Sanford-Burnham Center for Chemical Genomics, 2021)
Screen size: about 370,000 compounds; about 520 (0.14%) were called active. Cut-off read from the data, not from the text of the source: active = activation above about 40%; inactive = the rest. The full list was thinned out, with actives kept by preference.

Target: Atrial natriuretic peptide receptor 1 (Homo sapiens) (UniProt P16066)
Assay: GC-A stimulated cGMP production enhancers – HEK293 GC-A cells, cGMP TR-FRET, EC30 ANP, primary screen (AID 1671463)
Conditions: at 10 µM, stronger effect = higher value, 0% at EC30 ANP, 100% saturating ANP

Atrial natriuretic peptide receptor 1 (Homo sapiens), sequence (P16066 whole entry, looked up): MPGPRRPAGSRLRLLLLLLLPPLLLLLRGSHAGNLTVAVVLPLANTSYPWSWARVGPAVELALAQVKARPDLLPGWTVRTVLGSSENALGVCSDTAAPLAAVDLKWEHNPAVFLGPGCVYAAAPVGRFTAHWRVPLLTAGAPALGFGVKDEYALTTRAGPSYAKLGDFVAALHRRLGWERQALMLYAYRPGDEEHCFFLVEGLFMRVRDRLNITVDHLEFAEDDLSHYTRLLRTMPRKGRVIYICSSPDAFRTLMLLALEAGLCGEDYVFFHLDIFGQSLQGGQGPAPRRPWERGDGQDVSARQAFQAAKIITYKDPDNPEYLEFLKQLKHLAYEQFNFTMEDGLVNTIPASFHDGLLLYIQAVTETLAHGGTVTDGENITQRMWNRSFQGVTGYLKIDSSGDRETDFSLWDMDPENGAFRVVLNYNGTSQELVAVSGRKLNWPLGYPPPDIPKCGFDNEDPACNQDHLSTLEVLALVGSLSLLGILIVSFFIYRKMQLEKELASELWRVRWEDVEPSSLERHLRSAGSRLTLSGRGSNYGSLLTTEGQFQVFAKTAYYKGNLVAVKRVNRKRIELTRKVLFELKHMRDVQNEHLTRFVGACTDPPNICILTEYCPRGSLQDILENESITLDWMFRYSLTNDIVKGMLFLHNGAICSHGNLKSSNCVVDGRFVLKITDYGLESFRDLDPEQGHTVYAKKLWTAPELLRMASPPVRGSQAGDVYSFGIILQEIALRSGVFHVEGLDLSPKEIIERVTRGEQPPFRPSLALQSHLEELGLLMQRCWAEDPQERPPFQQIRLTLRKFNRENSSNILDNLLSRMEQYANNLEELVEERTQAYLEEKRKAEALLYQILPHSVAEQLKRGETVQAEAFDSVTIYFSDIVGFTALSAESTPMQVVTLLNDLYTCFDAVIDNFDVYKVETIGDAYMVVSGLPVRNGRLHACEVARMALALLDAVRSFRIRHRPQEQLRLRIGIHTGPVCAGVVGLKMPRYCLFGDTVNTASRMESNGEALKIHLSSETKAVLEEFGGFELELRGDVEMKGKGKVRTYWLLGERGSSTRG

activation, inactive:
CC1CCCC(N2CCN(C(=O)c3ccc(F)cc3)CC2)C1 (stereo not given) 5.28%, Cc1csc(NC(=O)C2CCCN2C(=O)OCC(C)C)n1 (stereo not given) -0.58%, O=C(OCC(=O)N1CCCC1)c1ccc(Cl)nc1 -0.33%, O=C(NCc1ccccc1)C(c1cccnc1)N(C(=O)c1csnn1)c1ccc(F)cc1 (stereo not given) 2.49%, CC(C)(CNC(=O)Cc1ccc(Cl)cc1Cl)N1CCOCC1 1.34%, CCN(CC)C(CNC(=O)CSc1nnnn1-c1cccc(F)c1)c1ccco1 (stereo not given) 2.86%, Cc1ccsc1C(=O)NCCc1ccco1 5.29%, CC(C)Oc1ccc(C(CC(=O)N2CCOCC2)C(C)C)cc1 (stereo not given) -1.14%, CC(C)C[C@H](NC(=O)[C@@H]1O[C@H]1C(=O)O)C(=O)NCCCCN=C(N)N 2.77%, COC(=O)CN1C(=O)[C@H]2[C@@H](C3CC3)N3C(=O)CN(Cc4ccc(-c5ccccc5)cc4)C(=O)[C@@]3(Cc3ccccc3)[C@H]2C1=O 4.81%, Cc1ccc(NC(=O)CN(C)C(=O)COC(=O)C(C)(C)Oc2ccc(Cl)cc2)cc1 -1.24%, Cc1ccccc1CN(c1ccc(C(=O)NCC2CCCO2)cc1)S(C)(=O)=O (stereo not given) 2.8%, CCOc1ccc(Oc2c(Cl)cnn(-c3ccc(C)cc3)c2=O)cc1 4.6%, O=C(NCCCO)/C(=C\C=C\c1ccccc1)NC(=O)c1ccccc1Cl 1.06%, COc1ccc(C2CC(c3cccc(OC)c3)=NN2c2ccc(S(N)(=O)=O)cc2)cc1 (stereo not given) 6.44%, CCc1c(C)[nH]c(=S)c(C#N)c1C 2.4%, Nc1ccc(N=Nc2ccccc2Cl)c(N)n1 38.8%, COc1ccc(/C=C/CN2CCN(Cc3ccc(C)cc3)C(CCO)C2)cc1 (stereo not given) 0.4%, CCC(=O)Nc1c(C)n[nH]c1C -1.11%, CCOc1ccc(NC(=O)CSc2ncnc3c2sc2ccccc23)cc1 38.7%, CCN(CC(=O)Nc1cc(Cl)ccc1C)C(=O)CSCc1ccc(C)cc1 -0.6%, CC(C)c1cc(C(N)=O)c(NC(=O)c2cccc(COc3ccc(Br)cc3)c2)s1 -1.61%, O=C(NCCCN1CCCCCC1)c1ccc(N2CCCC2=O)cc1 -0.43%, CC(=O)c1ccc(S(=O)(=O)NC2CC(=O)N(c3ccc4c(c3)OCCO4)C2)cc1 (stereo not given) 4.47%, O=C(CN1C2CCC1CC(NC(=O)C1CC1)C2)NCc1ccccc1 (stereo not given) 0.13%, COCCN(Cc1ccccc1)C(=O)Cc1ccc(S(=O)(=O)N2CCOCC2)s1 -2.49%, CC(NC(=O)CCCC1CCCCC1)c1ccc(S(N)(=O)=O)cc1 (stereo not given) -4.53%, CC(C)(C)C(=O)CCN1C(=O)C2(OCCO2)c2ccccc21 1.22%, CCCC(C(=O)N1CCOCC1)N1C(=O)C2C3C=CC(C3)C2C1=O (stereo not given) 2.35%, CCC(=O)N1CCC(C)(C(=O)Nc2cc(OC)c(OC)c(OC)c2)C1 (stereo not given) 0.68%, CCc1c(-c2ccccc2OC)ncn1CCc1ccccc1OC -8.39%, Cc1nc(-c2nnc(SCC(=O)Nc3cc(C(F)(F)F)cc(C(F)(F)F)c3)n2C)cs1 1.31%, C=CCOc1ccc(Cl)cc1CNCCCN1CCOCC1 -6.85%, COc1ccc2occ(C(=O)c3ccc(N=C(C)N(C)C)cc3)c2c1 -4.34%, Cc1ccc(Cl)cc1NC(=O)COC(=O)C1CCCCC1 4.33%, O=C(CN1C(=O)c2ccc([N+](=O)[O-])cc2C1=O)Nc1nnc(C2CC2)s1 5.52%, CCCCCCCCN1C(=O)[C@@H](CC(=O)NCc2ccccc2)C[C@@]2(C(=O)OC)C1=C[C@H](C(C)(C)C)O[C@@H]2C 2.65%, CCOC(=O)c1cccc(NC(=O)C2CCCN(S(=O)(=O)c3cnc[nH]3)C2)c1 (stereo not given) 1.55%, Cc1cc(NC(=O)CCC(=O)N(CC(=O)NCC2CCCO2)c2ccccc2)no1 (stereo not given) -2.42%, Cc1ccc(Cn2c(=N)c(S(=O)(=O)c3ccc(C)cc3)cc3c(=O)n4ccccc4nc32)cc1 0.3%, CC(C)=CCN1CCN(Cc2ccc(Oc3ncccn3)cc2)CC1CCO (stereo not given) -0.64%, Cc1ccc(S(=O)(=O)N2C[C@@H]3CCCC[C@@H]3[C@@H](C)[C@H]2c2cn(Cc3ccccc3)c3ccc(F)cc23)cc1 3.1%, COc1ccc(NC(=S)SC)cc1OC 1.77%, Cc1ccc(C(=O)NC(=S)Nc2ccc3[nH]c(=O)[nH]c3c2)cc1C -4.45%, Cc1nc(CNc2ncnc3ccc(-c4ccc5c(c4)OCO5)cc23)cs1 5.54%, CC12CN(NC(=O)c3ccc(Cl)cc3)C3(C#N)CC1CCC23C (stereo not given) 0.43%, O=C(NCCc1ccccc1)c1c[nH]c2ccc(F)cc2c1=O 1.93%, CN(C)/C(=N\OC(=O)c1ccccc1)c1nonc1N -2.63%, COc1ccc(NC(=O)C(CC(C)C)NC(=O)C2CCC(C)CC2)cc1 (stereo not given) -0.39%, O=C(Cn1nnc(-c2ccc3c(c2)OCO3)n1)NCc1ccco1 -5.64%, CC1CCN(CCCNC(=O)CN2C(=O)CSc3ccc(S(=O)(=O)N4CCCCC4)cc32)CC1 3.44%, COCCCN1C(=O)C(=O)/C(=C(/O)c2ccc(S(=O)(=O)N3CCOCC3)cc2)C1c1ccc(F)cc1 (stereo not given) 1.53%, Cc1ccsc1C1C(C#N)=C(N)OC2=C1C(=O)CC(C)(C)C2 (stereo not given) 1.86%, Cn1c2ccccc2c2cc(/C=C(\NC(=O)c3ccccc3)C(=O)NCC(=O)O)ccc21 1.03%, CCCCCn1c(SCCC(C)C)nc2c1c(=O)[nH]c(=O)n2C 1.84%, COC(=O)c1ccc(C2C3=C(Nc4nnnn42)c2ccccc2OC3)cc1 (stereo not given) 1.48%, Cc1ccc(C(c2nnnn2CS(=O)(=O)c2ccc(C)cc2)N2CCC(C)CC2)cc1 (stereo not given) -0.04%, Nc1c(N(CCO)C(=O)C2CCCCC2)c(=O)[nH]c(=O)n1Cc1ccccc1 -4.4%, CCN(CC)S(=O)(=O)c1ccc(CNC(=O)CN2C(=O)NC3(CCc4ccccc43)C2=O)cc1 (stereo not given) -0.1%, CN(C)CCN=c1cc(-c2ccccc2)oc2ccc(Cl)cc12 1.39%, COCCCNC(NC(=O)c1ccc(OC)cc1)C(Cl)(Cl)Cl (stereo not given) -6.96%, CC(=O)Oc1c(C(=O)c2nnc(C)o2)c(=O)n(Cc2ccccc2)c2ccccc12 -0.69%, Cn1c(=O)c2c(nc(N/N=C/c3cccs3)n2Cc2ccc(Br)cc2)n(C)c1=O 18.6%, COCc1c(C(=O)OCc2c(C)noc2C)oc2ccccc12 2.41%, COc1ccc(CCNC(=O)c2ccc(NC(=O)CC3SC(N4CCCCC4)=NC3=O)cc2)cc1OC (stereo not given) -0.61%, O=C(Nc1cc(S(=O)(=O)N2CCOCC2)ccc1OCC(F)(F)F)c1ccc(N2CCCC2=O)cc1 -0.92%, CC#CC[N+](C)(C)CCCCCC 1.8%, COC(=O)Cc1ccc(OC(=O)C2CCN(S(=O)(=O)c3ccc(OC)c(OC)c3)CC2)cc1 3.18%, COc1ccc(N(CCC#N)S(=O)(=O)c2ccc(Cl)cc2)cc1 -7.67%, CN(C)CCn1c2c(c(SCC(=O)NCc3ccccc3)nc1=O)CCC2 3.93%, C[C@@H](O)c1nc2ccccc2n1N 1.42%, O=S(=O)(c1ccc(-c2ccccc2)cc1)N1CCCC1 0.74%, COc1ccnc2c1c(=O)n(Cc1cccc(F)c1)c(=O)n2C 8.86%, CC1CCC(N2CC(=O)N(Cc3ccc4c(c3)OCO4)C(c3ccc(F)cc3)C2=O)CC1 (stereo not given) -15.6%, COC(=O)[C@@H](NC(=O)Nc1cc(Cl)ccc1C)C(C)C 4.54%, C=C1CCN([C@H](C(=O)NCc2cc(OC)c(OC)c(OC)c2)C(C)C)S(=O)(=O)c2ccccc21 4.37%, COc1ccc([N+](=O)[O-])cc1NC(=O)CC1SC(=Nc2cccc(C)c2C)N(/N=C(\C)c2ccc(C)cc2)C1=O (stereo not given) 0.41%, CSc1sc(C(=O)NNC(=O)c2ccc(Cl)cc2)c2c1C=CCC2 -1.84%, Cc1ccccc1CN1CCCCC(NC(=O)c2cccc(C#N)c2)C1=O (stereo not given) 1.67%, CCCCS(=O)c1snnc1C (stereo not given) 1.27%

activation, active:
CCCc1nn(C)c2c(=O)[nH]c(-c3cc(S(N)(=O)=O)ccc3OCC)nc12 53.2%, Cc1noc(C)c1COC(=O)COc1ccc(-c2ccccc2)cc1 42%, CCOC(=O)c1c(C)[nH]c(=S)c(C#N)c1-c1ccccc1 49.5%, CS(=O)(=O)c1ccc2nc(NC(=O)c3ccc(N4CCCC4=O)cc3)sc2c1 62.2%, CCOc1c(Br)cc(/C=C2\C(=O)N(CCC#N)N=C2C)cc1OC 40.1%, C/C(Cl)=C\Cn1c(Nc2cccc(C)c2)nc2c1c(=O)n(C)c(=O)n2C 51.1%, C#CCOc1ccc(/C=C2/C(=O)ON=C2C)cc1OCC 43.3%, O=C1C=CC(=O)N1c1ccc(N2CCCCC2)cc1 50.5%, c1coc(CCNc2ncnc3ccc(-c4ccc5c(c4)OCO5)cc23)c1 43.1%, C=CCOc1ccc(/C=C2/C(=O)ON=C2C)cc1OCC 41%
